# Test results taken from PubChem BioAssay (Tox21).
# Where “and” joins values, the source holds several entries; their conditions need not be identical. Equal entries are not always repeated. Records with an inconclusive call do not appear. Entries that show only a call come without a potency. The source holds several records for some structures; these can differ, active in one and inactive in another. Calls of active or inactive are those of the source. Calls come from the whole dose curve; as a rule, active = well fitted curve in the direction sought with a large enough effect in the repeat runs; inconclusive = weak or mixed curves; inactive = no such curve, though single readings can be large; an effect the other way counts as inactive or inconclusive.
# How the values were obtained:
# [1] = qHTS RealTime-Glo MT Cell Viability Assay in HepG2 cells - 40 hour (AID 1224870); note: nearly all actives have a fitted effect of over 50% in size
# Summary of the method: (§1)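 HepG2 cells mixed with RealTime-Glo MT reagents (NanoLuc plus cell-permeant prosubstrate) were seeded at 600 cells/well, incubated 5 h at 37 C/5% CO2, then pinned with compounds in DMSO; nonlytic luminescence tracked viability during 40 h treatment.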
# [2] = A CellTox Green Cytotoxicity Assay to monitor cytotoxicity in HEK293 cells - 40 hour (AID 1224871); note: nearly all actives have a fitted effect of over 45% in size; note: potency is the fitted concentration of half-maximal effect
# Summary of the method: (§2)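 Real-time, in one plate: 600 HEK293 cells/well with dead-cell DNA dye, pinned compound after 5 h, 37 C incubation over 40 h; viable cells give no appreciable fluorescence.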
# [3] = qHTS RealTime-Glo MT Cell Viability Assay in HEK293 cells - 16 hour (AID 1224872); note: nearly all actives have a fitted effect of over 50% in size; note: potency is the fitted concentration of half-maximal effect
# Summary of the method: (§3)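 Quantitative high-throughput screen of the Tox21 10K library in HEK293: cells and RealTime-Glo reagents plated together, compound added at 5 h, luminescence monitored through 40 h at 37 C.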
# [4] = qHTS RealTime-Glo MT Cell Viability Assay in HepG2 cells - 8 hour (AID 1224873); note: nearly all actives have a fitted effect of over 55% in size
# Summary of the method: as §1
# [5] = qHTS RealTime-Glo MT Cell Viability Assay in HEK293 cells - 40 hour (AID 1224874); conditions: RealTime-Glo luminescence; max response: stronger effect = lower value; note: nearly all actives have a fitted effect of over 50% in size; note: potency is the fitted concentration of half-maximal effect
# Summary of the method: (§4)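 Kinetic, non-lysing viability readout. Seed HEK293 (600/well) with reagent, incubate 5 h at 37 C/5% CO2, pin 23 nL compound in DMSO, incubate at 37 C, read luminescence at 0, 8, 16, 24, 32, 40 h.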
# [6] = A CellTox Green Cytotoxicity Assay to monitor cytotoxicity in HEK293 cells - 24 hour (AID 1224875); note: series mostly up to about 77 µM; nearly all actives have a fitted effect of over 45% in size
# Summary of the method: as §2
# [7] = A CellTox Green Cytotoxicity Assay to monitor cytotoxicity in HepG2 cells - 16 hour (AID 1224876); note: nearly all actives have a fitted effect of over 45% in size
# Summary of the method: (§5)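 Cytotoxicity was tracked as dead-cell DNA fluorescence in HepG2 cells treated with test compounds at 37 C; each time-point value comes from one kinetic series spanning 0, 8, 16, 24, 32 and 40 h.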
# [8] = qHTS RealTime-Glo MT Cell Viability Assay in HepG2 cells - 32 hour (AID 1224877); note: nearly all actives have a fitted effect of over 55% in size
# Summary of the method: (§6)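 Compound treatment began 5 h after plating HepG2 cells (600/well) with NanoLuc luciferase and prosubstrate. Plates stayed at 37 C for 40 h; luminescence was captured at six time points, 0 h through 40 h.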
# [9] = A CellTox Green Cytotoxicity Assay to monitor cytotoxicity in HepG2 cells - 24 hour (AID 1224878); note: nearly all actives have a fitted effect of over 45% in size; note: potency is the fitted concentration of half-maximal effect
# Summary of the method: as §5
# [10] = A CellTox Green Cytotoxicity Assay to monitor cytotoxicity in HepG2 cells - 40 hour (AID 1224879); note: nearly all actives have a fitted effect of over 40% in size; note: potency is the fitted concentration of half-maximal effect
# Summary of the method: as §5
# [11] = qHTS RealTime-Glo MT Cell Viability Assay in HEK293 cells - 0 hour (AID 1224880)
# Summary of the method: as §4
# [12] = A CellTox Green Cytotoxicity Assay to monitor cytotoxicity in HEK293 cells - 32 hour (AID 1224881); note: nearly all actives have a fitted effect of over 40% in size; note: potency is the fitted concentration of half-maximal effect
# Summary of the method: as §2
# [13] = A CellTox Green Cytotoxicity Assay to monitor cytotoxicity in HepG2 cells - 0 hour (AID 1224882); note: nearly all actives have a fitted effect of over 35% in size
# Summary of the method: as §5
# [14] = A CellTox Green Cytotoxicity Assay to monitor cytotoxicity in HepG2 cells - 32 hour (AID 1224883); note: nearly all actives have a fitted effect of over 50% in size; note: potency is the fitted concentration of half-maximal effect
# Summary of the method: as §5
# [15] = A CellTox Green Cytotoxicity Assay to monitor cytotoxicity in HEK293 cells - 8 hour (AID 1224884); note: nearly all actives have a fitted effect of over 35% in size
# Summary of the method: as §2
# [16] = qHTS RealTime-Glo MT Cell Viability Assay in HepG2 cells - 16 hour (AID 1224885); note: nearly all actives have a fitted effect of over 50% in size
# Summary of the method: as §6
# [17] = qHTS RealTime-Glo MT Cell Viability Assay in HEK293 cells - 24 hour (AID 1224886)
# Summary of the method: as §3
# [18] = qHTS RealTime-Glo MT Cell Viability Assay in HEK293 cells - 8 hour (AID 1224887)
# Summary of the method: as §4
# [19] = A CellTox Green Cytotoxicity Assay to monitor cytotoxicity in HEK293 cells - 16 hour (AID 1224888); note: nearly all actives have a fitted effect of over 35% in size
# Summary of the method: as §2
# [20] = qHTS RealTime-Glo MT Cell Viability Assay in HepG2 cells - 0 hour (AID 1224889); note: nearly all actives have a fitted effect of over 50% in size
# Summary of the method: as §6
smiles,measurement,setting,value
C1CNCCN1,outcome,[1],inactive
same,Potency,[2],inactive
same,Potency,[3],inactive
same,outcome,[4],inactive
same,max response,[5],0.515% (inactive) and 0.916% (inactive)
same,Potency,[6],inactive
same,Potency,[7],inactive
same,outcome,[8],inactive
same,Potency,[9],inactive
same,Potency,[10],inactive
same,Potency,[11],inactive
same,Potency,[12],inactive
same,Potency,[13],inactive
same,Potency,[14],inactive
same,Potency,[15],inactive
same,Potency,[16],inactive
same,Potency,[17],inactive
same,Potency,[18],inactive
same,Potency,[19],inactive
same,Potency,[20],inactive
CC(C)Cc1ccc(C(C)C(=O)O)cc1 (stereo unspecified),outcome,[1],inactive
same,Potency,[2],inactive
same,Potency,[3],inactive
same,outcome,[4],inactive
same,max response,[5],5.92% (inactive) and 7.46% (inactive) and 3.63% (inactive)
same,Potency,[6],inactive
same,Potency,[7],inactive
same,outcome,[8],inactive
same,Potency,[9],inactive
same,Potency,[10],inactive
same,Potency,[11],inactive
same,Potency,[12],inactive
same,Potency,[13],inactive
same,Potency,[14],inactive
same,Potency,[15],inactive
same,Potency,[16],inactive
same,Potency,[17],inactive
same,Potency,[18],inactive
same,Potency,[20],inactive
Cc1cccc(Nc2cc(Cl)nc(SCC(=O)O)n2)c1C,outcome,[1],inactive
same,Potency,[2],inactive
same,Potency,[3],inactive
same,outcome,[4],inactive
same,max response,[5],-8.11% (inactive) and -6.81% (inactive) and -0.208% (inactive)
same,Potency,[6],inactive
same,Potency,[7],inactive
same,outcome,[8],inactive
same,Potency,[9],inactive
same,Potency,[10],inactive
same,Potency,[11],inactive
same,Potency,[12],inactive
same,Potency,[13],inactive
same,Potency,[15],inactive
same,Potency,[16],inactive
same,Potency,[18],inactive
same,Potency,[19],inactive
same,Potency,[20],inactive
CCOCCO,outcome,[1],inactive
same,Potency,[2],inactive
same,Potency,[3],inactive
same,outcome,[4],inactive
same,max response,[5],1.5% (inactive) and 7.11% (inactive)
same,Potency,[6],inactive
same,Potency,[7],inactive
same,outcome,[8],inactive
same,Potency,[9],inactive
same,Potency,[10],inactive
same,Potency,[12],inactive
same,Potency,[13],inactive
same,Potency,[14],inactive
same,Potency,[15],inactive
same,Potency,[16],inactive
same,Potency,[18],inactive
same,Potency,[19],inactive
same,Potency,[20],inactive
C#C[C@]1(O)CC[C@H]2[C@@H]3CCC4=CC(=O)CC[C@@H]4[C@H]3CC[C@@]21CC,outcome,[1],inactive
same,Potency,[2],49.1 µM (active) and inactive
same,Potency,[3],43.6 µM (active) and inactive
same,outcome,[4],inactive
same,Potency,[5],43.6 µM (active)
same,max response,[5],-17.5% (inactive)
same,Potency,[7],inactive
same,outcome,[8],inactive
same,Potency,[9],inactive and 38.9 µM (active)
same,Potency,[10],inactive and 43.6 µM (active)
same,Potency,[11],inactive
same,Potency,[12],49.1 µM (active) and inactive
same,Potency,[13],inactive
same,Potency,[15],inactive
same,Potency,[16],inactive
same,Potency,[18],inactive
same,Potency,[20],inactive
NC(N)=NC(N)=NCCc1ccccc1,outcome,[1],inactive
same,Potency,[2],inactive
same,Potency,[3],inactive
same,outcome,[4],inactive
same,Potency,[5],6.16 µM (active)
same,Potency,[6],inactive
same,Potency,[7],inactive
same,outcome,[8],inactive
same,Potency,[9],inactive
same,Potency,[10],inactive
same,Potency,[12],inactive
same,Potency,[13],inactive
same,Potency,[14],inactive
same,Potency,[15],inactive
same,Potency,[16],inactive
same,Potency,[18],inactive
same,Potency,[20],inactive
COc1cc(O)c(C(=O)c2ccccc2)cc1S(=O)(=O)O,outcome,[1],inactive
same,Potency,[2],inactive
same,Potency,[3],inactive
same,outcome,[4],inactive
same,max response,[5],0.237% (inactive) and 12.7% (inactive) and -17.6% (inactive)
same,Potency,[6],inactive
same,Potency,[7],inactive
same,outcome,[8],inactive
same,Potency,[9],inactive
same,Potency,[10],inactive
same,Potency,[12],inactive
same,Potency,[13],inactive
same,Potency,[14],inactive
same,Potency,[15],inactive
same,Potency,[16],inactive
same,Potency,[18],inactive
same,Potency,[19],inactive
same,Potency,[20],inactive
O=C(O)CCCCC1CCSS1 (stereo unspecified),outcome,[1],inactive
same,Potency,[2],inactive
same,Potency,[3],inactive
same,outcome,[4],inactive
same,max response,[5],9.73% (inactive) and 12.3% (inactive) and 7.95% (inactive)
same,Potency,[6],inactive
same,Potency,[7],inactive
same,outcome,[8],inactive
same,Potency,[9],inactive
same,Potency,[10],inactive
same,Potency,[11],inactive
same,Potency,[12],inactive
same,Potency,[13],inactive
same,Potency,[15],inactive
same,Potency,[16],inactive
same,Potency,[17],inactive
same,Potency,[18],inactive
same,Potency,[19],inactive
same,Potency,[20],inactive
NC(=O)NO,outcome,[1],inactive
same,Potency,[2],inactive
same,Potency,[3],inactive
same,outcome,[4],inactive
same,max response,[5],19.8% (inactive) and 1.62% (inactive)
same,Potency,[6],inactive
same,Potency,[7],inactive
same,outcome,[8],inactive
same,Potency,[9],inactive
same,Potency,[10],inactive
same,Potency,[12],inactive
same,Potency,[13],inactive
same,Potency,[14],inactive
same,Potency,[15],inactive
same,Potency,[16],inactive
same,Potency,[18],inactive
same,Potency,[19],inactive
same,Potency,[20],inactive
Cc1cccc(C)c1O,outcome,[1],inactive
same,Potency,[2],inactive
same,Potency,[3],inactive
same,outcome,[4],inactive
same,max response,[5],9.86% (inactive) and 0.971% (inactive)
same,Potency,[6],inactive
same,Potency,[7],inactive
same,outcome,[8],inactive
same,Potency,[9],inactive
same,Potency,[10],inactive
same,Potency,[11],inactive
same,Potency,[12],inactive
same,Potency,[13],inactive
same,Potency,[15],inactive
same,Potency,[16],inactive
same,Potency,[18],inactive
same,Potency,[19],inactive
same,Potency,[20],inactive
COc1cc2c(c(OC)c1OC)-c1ccc(OC)c(=O)cc1[C@@H](NC(C)=O)CC2,outcome,[1],inactive
same,Potency,[2],34.3 µM (active) and inactive
same,Potency,[3],inactive
same,outcome,[4],inactive
same,Potency,[5],0.0216 µM (active)
same,Potency,[6],inactive
same,Potency,[7],inactive
same,outcome,[8],inactive
same,Potency,[9],inactive
same,Potency,[10],54.3 µM (active) and inactive
same,Potency,[11],inactive
same,Potency,[12],inactive
same,Potency,[13],inactive
same,Potency,[14],60.9 µM (active) and inactive
same,Potency,[15],inactive
same,Potency,[16],inactive
same,Potency,[17],inactive
same,Potency,[18],inactive
same,Potency,[19],inactive
same,Potency,[20],inactive
Cc1ccc(O)c(-n2nc3ccccc3n2)c1,outcome,[1],inactive
same,Potency,[2],inactive
same,Potency,[3],inactive
same,outcome,[4],inactive
same,max response,[5],-4.85% (inactive) and -18.6% (inactive) and -8.22% (inactive)
same,Potency,[6],inactive
same,Potency,[7],inactive
same,outcome,[8],inactive
same,Potency,[9],inactive
same,Potency,[10],inactive
same,Potency,[11],inactive
same,Potency,[12],inactive
same,Potency,[13],inactive
same,Potency,[15],inactive
same,Potency,[16],inactive
same,Potency,[17],inactive
same,Potency,[18],inactive
same,Potency,[19],inactive
same,Potency,[20],inactive
